# Reference: PubChem BioAssay
# The source made the active and inactive calls.
# Columns and labels:
# [1] = small molecules captured by biotinylated probe aFSTL3 – biochemical, small-molecule microarray, fluorescence 635/667, stem cell growth factor project, primary screen (AID 1064); details: higher = more signal;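 further: measures binding of the biotinylated anti-FSTL3 antibody to printed compounds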
# [2] = binders from COS7 lysate, DM2A8 probe, primary screen, torsin A project, cell lysate, small-molecule microarray, fluorescence 635/667 (AID 1065); details: higher = more signal, COS7 lysate expressing mutant human TOR1A
# [3] = small molecules captured by biotinylated probe aFGF2 – biochemical, small-molecule microarray, fluorescence 635/667, stem cell growth factor project, primary screen (AID 1067); details: higher = more signal;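 further: measures binding of biotinylated aFGF2 protein to printed compounds on slides; z-score merges feature fluorescence and signal-to-noise across triplicate slides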
# [4] = small molecules captured by biotinylated probe aFGF10 – biochemical, small-molecule microarray, fluorescence 635/667, stem cell growth factor project, primary screen (AID 1071); details: higher = more signal;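 further: score merges 667 nm spot intensity and signal to noise from triplicate slides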
# [5] = molecular target: Neurogenic locus notch homolog protein 2 (Homo sapiens) (UniProt Q04721); assay: small molecules binding Notch2 protein – biochemical, small-molecule microarray, 635 nm fluorescence, stem cell growth factors, primary screen (AID 1073); details: higher = more signal
# Sequence of Neurogenic locus notch homolog protein 2 (Homo sapiens) (Q04721 whole entry, looked up, canonical isoform): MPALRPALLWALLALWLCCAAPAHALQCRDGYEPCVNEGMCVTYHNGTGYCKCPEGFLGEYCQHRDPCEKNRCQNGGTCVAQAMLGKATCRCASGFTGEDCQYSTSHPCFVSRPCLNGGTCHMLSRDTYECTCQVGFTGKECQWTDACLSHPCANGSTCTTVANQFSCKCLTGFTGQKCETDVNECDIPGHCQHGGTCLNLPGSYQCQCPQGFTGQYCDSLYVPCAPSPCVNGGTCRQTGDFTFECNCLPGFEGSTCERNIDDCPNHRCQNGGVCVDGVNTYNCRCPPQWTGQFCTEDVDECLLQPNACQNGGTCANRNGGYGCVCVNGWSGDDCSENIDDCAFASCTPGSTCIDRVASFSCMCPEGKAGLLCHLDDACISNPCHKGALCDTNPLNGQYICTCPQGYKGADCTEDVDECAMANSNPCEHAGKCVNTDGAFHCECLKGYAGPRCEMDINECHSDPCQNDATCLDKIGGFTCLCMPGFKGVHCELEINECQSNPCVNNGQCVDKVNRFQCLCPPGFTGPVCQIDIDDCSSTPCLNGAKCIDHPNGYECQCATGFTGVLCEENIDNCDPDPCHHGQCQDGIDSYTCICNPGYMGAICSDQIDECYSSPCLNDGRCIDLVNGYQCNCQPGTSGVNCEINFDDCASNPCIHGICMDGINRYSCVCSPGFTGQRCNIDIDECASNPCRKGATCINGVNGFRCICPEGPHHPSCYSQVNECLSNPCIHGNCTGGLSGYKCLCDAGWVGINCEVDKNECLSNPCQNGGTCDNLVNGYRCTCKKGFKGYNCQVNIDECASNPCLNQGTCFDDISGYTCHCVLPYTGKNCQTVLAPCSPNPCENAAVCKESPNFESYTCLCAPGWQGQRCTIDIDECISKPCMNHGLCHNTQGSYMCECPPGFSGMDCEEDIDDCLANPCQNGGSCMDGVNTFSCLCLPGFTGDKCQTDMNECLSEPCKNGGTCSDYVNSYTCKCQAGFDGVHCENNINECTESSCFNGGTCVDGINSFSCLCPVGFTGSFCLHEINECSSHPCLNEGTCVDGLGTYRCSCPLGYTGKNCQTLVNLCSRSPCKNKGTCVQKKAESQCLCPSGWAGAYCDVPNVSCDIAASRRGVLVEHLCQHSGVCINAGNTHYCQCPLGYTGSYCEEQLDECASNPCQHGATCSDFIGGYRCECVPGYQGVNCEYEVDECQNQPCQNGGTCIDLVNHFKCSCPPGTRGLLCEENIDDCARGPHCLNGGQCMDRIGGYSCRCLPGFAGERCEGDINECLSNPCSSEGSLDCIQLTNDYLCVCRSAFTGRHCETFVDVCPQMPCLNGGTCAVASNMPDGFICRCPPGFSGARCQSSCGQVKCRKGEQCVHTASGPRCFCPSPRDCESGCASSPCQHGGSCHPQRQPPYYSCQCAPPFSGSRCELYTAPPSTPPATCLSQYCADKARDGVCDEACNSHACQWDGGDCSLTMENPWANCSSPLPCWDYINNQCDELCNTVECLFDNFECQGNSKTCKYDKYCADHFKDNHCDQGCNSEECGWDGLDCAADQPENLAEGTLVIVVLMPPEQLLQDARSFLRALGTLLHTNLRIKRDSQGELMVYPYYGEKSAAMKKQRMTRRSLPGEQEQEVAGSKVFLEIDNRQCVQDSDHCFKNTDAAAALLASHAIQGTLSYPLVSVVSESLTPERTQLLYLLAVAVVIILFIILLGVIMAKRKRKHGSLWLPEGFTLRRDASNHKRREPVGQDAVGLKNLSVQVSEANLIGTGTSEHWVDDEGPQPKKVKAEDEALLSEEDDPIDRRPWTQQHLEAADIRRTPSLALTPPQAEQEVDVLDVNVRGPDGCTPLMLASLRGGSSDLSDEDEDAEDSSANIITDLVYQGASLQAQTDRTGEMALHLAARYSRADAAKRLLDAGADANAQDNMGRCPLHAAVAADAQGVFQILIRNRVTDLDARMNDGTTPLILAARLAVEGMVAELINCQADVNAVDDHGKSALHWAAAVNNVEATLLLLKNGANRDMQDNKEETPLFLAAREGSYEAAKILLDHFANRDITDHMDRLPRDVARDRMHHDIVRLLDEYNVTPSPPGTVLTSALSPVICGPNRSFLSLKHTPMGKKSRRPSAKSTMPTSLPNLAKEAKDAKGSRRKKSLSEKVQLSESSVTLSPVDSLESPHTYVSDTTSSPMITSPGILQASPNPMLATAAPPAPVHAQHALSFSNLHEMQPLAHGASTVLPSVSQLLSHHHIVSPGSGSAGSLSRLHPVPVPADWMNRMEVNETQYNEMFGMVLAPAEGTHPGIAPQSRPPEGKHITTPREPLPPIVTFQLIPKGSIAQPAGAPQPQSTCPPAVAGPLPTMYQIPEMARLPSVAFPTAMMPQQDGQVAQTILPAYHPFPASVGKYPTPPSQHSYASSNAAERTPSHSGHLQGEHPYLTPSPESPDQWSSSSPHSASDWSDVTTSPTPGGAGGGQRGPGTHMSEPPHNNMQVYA
# [6] = molecular target: Pro-neuregulin-1, membrane-bound isoform (Homo sapiens) (UniProt Q02297); assay: small molecules binding neuregulin-1 protein – biochemical, small-molecule microarray, fluorescence 635/667, psychiatric disease protein project, primary screen (AID 1075); details: NRG1 binding, 635 nm fluorescence, higher = more signal;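 further: score combines 667 nm spot fluorescence with signal to noise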
# [7] = test system: Neuregulin-1 EGF-like domain; assay: small molecules binding NRG1 EGF domain – biochemical, small-molecule microarray, 635 nm fluorescence, primary screen (AID 1081); details: higher = more signal;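 further: binding of the protein to compounds printed on small-molecule microarray slides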
# [8] = FRG1 expression reporter modulators in myotubes – cell-based, C2C12 myotubes, firefly/Renilla luciferase, luminescence, FRG1 inhibition for FSHD, primary screen (AID 1084); details: FRG1 promoter luciferase, higher = more signal, called active from +8 up or from −8 down
# [9] = small molecules captured by biotinylated probe aFST – biochemical, small-molecule microarray, fluorescence 635/667, stem cell growth factor project, primary screen (AID 1086); details: higher = more signal;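 further: score merges 667 nm fluorescence with signal-to-noise of each printed compound spot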
# [10] = binders of probe aHhip on microarray, primary screen, stem cell growth factor project, biochemical, small-molecule microarray, fluorescence 635/667 (AID 1087); details: higher = more signal;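 further: score merges spot fluorescence at 667nm with spot signal to noise ratio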
# [11] = test system: PRMT1 (protein arginine N-methyltransferase 1); assay: small molecules binding arginine methyltransferase PRMT1 – biochemical, small-molecule microarray, 635 nm fluorescence, primary screen (AID 1088); details: higher = more signal;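 further: binding of Prmt1 protein to compounds spotted on small-molecule microarray slides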
# [12] = growth effects on S. cerevisiae YJM789 – YJM789 clinical isolate, OD600, 24 h, basal, primary screen (AID 1089); details: higher = more signal, called active from +8 up or from −8 down;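 further: growth of clinical yeast isolate S. cerevisiae YJM 789 seeded 1000 cells per well; test concentration not given here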
# [13] = S. pombe growth modifiers, basal conditions – strain 972, OD600, 24 h, no modulator, primary screen (AID 1090);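 further: basal condition with compound alone and no growth modifier present; test concentration not given here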; details: S. pombe 972 growth, higher = more signal, called active from +8 up or from −8 down
# [14] = budding yeast growth modifiers under rapamycin – strain BY4716, OD600, 96 h, primary screen (AID 1091); further: test concentration not given here; details: S. cerevisiae BY4716 + rapamycin, higher = more signal, called active from +8 up or from −8 down
# [15] = molecular target: Torsin-1A-interacting protein 2 (Homo sapiens) (UniProt Q8NFQ8); assay: small molecules binding lysate-expressed LULL1 – cell lysate, human LULL1 lysate, 635/667 nm fluorescence, primary screen (AID 1092); details: small-molecule microarray, hLULL1 lysate binding, 635 nm fluorescence; higher = more signal;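 further: probe is lysate of COS7 cells overexpressing human LULL1; score merges per-feature 667 nm fluorescence with signal-to-noise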
# [16] = optical density change of DRC41 E. coli – strain DRC41, OD650, 24 h, E. coli filamentation project, primary screen (AID 1093);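 further: MC1000 strain lacking acrAB efflux and sulA so SOS filamentation is blocked; test concentration not given here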; details: E. coli DRC41 growth, higher = more signal, called active from +8 up or from −8 down
# [17] = probe aLefty2 binding to arrayed compounds – biochemical, biotinylated probe, 635/667 nm fluorescence, primary screen (AID 1094); details: small-molecule microarray, higher = more signal;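 further: score merges spot fluorescence near 667 nm with spot signal-to-noise ratio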
# [18] = test system: Noggin (protein binding on small-molecule microarray); assay: small molecules binding Noggin protein – biochemical, 635/667 nm fluorescence, primary screen (AID 1095); details: 635 nm fluorescence, higher = more signal;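 further: score merges 667 nm feature fluorescence with signal to noise over triplicate slides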
# [19] = molecular target: Neurogenic locus notch homolog protein 3 (Homo sapiens) (UniProt Q9UM47); assay: small molecules binding NOTCH3 protein – biochemical, 635/667 nm fluorescence, primary screen (AID 1096); details: small-molecule microarray, 635 nm fluorescence, higher = more signal
# Sequence of Neurogenic locus notch homolog protein 3 (Homo sapiens) (Q9UM47 whole entry, looked up): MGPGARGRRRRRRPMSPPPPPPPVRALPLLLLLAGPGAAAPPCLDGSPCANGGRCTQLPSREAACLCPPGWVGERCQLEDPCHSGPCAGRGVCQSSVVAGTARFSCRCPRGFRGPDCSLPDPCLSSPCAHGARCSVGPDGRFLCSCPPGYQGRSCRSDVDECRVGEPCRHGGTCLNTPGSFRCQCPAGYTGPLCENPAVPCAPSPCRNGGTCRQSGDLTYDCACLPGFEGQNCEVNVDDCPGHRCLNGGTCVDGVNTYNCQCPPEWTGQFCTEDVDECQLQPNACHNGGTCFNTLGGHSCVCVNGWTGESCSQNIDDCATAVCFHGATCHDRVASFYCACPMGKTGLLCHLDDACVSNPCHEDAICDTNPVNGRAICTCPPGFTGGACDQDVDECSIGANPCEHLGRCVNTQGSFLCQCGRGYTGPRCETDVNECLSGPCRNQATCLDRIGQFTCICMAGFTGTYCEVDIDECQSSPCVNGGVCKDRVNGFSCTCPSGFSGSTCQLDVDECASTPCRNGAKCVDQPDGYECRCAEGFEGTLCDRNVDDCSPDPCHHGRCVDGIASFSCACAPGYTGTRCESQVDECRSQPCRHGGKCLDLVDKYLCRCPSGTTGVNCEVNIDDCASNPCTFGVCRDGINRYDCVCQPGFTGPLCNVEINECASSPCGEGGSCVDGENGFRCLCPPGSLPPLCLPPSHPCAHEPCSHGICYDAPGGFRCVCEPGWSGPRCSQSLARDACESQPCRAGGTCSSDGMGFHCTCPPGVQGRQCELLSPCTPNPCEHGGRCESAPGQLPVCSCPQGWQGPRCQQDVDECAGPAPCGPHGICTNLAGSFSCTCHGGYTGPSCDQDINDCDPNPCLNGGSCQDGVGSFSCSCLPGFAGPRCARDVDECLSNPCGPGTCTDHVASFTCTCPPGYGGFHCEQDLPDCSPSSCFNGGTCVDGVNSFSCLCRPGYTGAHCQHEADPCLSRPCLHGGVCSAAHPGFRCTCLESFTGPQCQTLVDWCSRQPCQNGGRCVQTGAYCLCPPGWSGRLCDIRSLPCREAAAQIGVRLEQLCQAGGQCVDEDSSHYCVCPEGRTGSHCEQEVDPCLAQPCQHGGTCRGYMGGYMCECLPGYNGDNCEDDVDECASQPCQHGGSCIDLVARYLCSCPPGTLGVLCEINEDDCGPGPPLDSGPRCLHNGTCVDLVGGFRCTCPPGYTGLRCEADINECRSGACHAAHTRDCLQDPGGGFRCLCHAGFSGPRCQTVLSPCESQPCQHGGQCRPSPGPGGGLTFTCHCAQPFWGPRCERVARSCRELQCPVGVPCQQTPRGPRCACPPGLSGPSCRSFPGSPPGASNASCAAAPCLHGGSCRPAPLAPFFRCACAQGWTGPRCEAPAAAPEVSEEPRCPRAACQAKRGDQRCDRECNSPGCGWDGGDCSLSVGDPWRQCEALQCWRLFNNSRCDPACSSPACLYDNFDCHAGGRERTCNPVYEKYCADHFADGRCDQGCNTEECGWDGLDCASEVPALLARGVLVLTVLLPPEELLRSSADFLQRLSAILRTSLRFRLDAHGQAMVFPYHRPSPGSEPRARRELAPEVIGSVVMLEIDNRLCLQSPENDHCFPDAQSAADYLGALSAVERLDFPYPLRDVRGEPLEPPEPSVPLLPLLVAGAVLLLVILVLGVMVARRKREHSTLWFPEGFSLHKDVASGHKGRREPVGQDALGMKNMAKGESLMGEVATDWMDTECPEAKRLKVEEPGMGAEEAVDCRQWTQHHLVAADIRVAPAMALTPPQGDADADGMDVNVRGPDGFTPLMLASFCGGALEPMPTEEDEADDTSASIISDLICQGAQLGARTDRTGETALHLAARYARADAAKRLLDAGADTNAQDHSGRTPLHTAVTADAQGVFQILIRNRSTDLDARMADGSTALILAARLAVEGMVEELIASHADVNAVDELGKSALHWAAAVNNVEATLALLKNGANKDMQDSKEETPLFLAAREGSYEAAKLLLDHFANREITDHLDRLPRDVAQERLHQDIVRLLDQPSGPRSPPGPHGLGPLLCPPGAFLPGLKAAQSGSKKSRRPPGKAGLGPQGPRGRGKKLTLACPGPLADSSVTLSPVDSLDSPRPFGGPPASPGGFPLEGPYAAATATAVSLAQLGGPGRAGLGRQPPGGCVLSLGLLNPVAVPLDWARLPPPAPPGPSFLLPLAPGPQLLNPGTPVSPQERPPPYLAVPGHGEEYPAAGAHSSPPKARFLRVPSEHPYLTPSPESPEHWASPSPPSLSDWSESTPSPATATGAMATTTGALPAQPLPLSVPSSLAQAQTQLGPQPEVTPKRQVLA
# [20] = probe aEGFR binding to arrayed compounds – biochemical, biotinylated probe, 635/667 nm fluorescence, primary screen (AID 1097); details: small-molecule microarray, higher = more signal;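 further: probe is a biotinylated anti-EGFR antibody binding compounds printed on slides; score combines fluorescence near 667 nm and signal to noise of each spot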
structure (smiles),measurement,setting,value
O=C1O[C@@H](c2ccccc2)[C@@H](c2ccccc2)N2[C@@H](c3ccccc3OCCO)[C@]3(C(=O)Nc4ccccc43)[C@@H](C(=O)O)[C@H]12,composite z-score,[1],-0.229
same,composite z-score,[2],-0.0324
same,composite z-score,[3],0.0301
same,composite z-score,[4],0.551
same,composite z-score,[5],0.522
same,composite z-score,[6],1.57
same,composite z-score,[7],1.12
same,z-score,[8],-1.84 (inactive)
same,composite z-score,[9],-0.0073
same,composite z-score,[10],0.0524
same,composite z-score,[11],1.02
same,z-score,[12],0.232 (inactive)
same,z-score,[13],-1.1 (inactive)
same,z-score,[14],-1.17 (inactive)
same,composite z-score,[15],3.02
same,z-score,[16],-0.413 (inactive)
same,composite z-score,[17],-0.175
same,composite z-score,[18],-0.314
same,composite z-score,[19],0.406
same,composite z-score,[20],-0.185
CC(C)CCC[C@@H](C)[C@H]1CC[C@@]2(C)C3=C(CC[C@]12C)[C@@]1(C)CC[C@H](OC(=O)c2ccc(C(F)(F)F)nc2)C(C)(C)C1CC3 (stereo not given in full),composite z-score,[1],-0.438
same,composite z-score,[2],0.441
same,composite z-score,[3],-0.103
same,composite z-score,[4],0.312
same,composite z-score,[5],0.443
same,composite z-score,[6],-0.323
same,composite z-score,[7],0.198
same,z-score,[8],-1.46 (inactive)
same,composite z-score,[9],-0.108
same,composite z-score,[10],0.223
same,composite z-score,[11],-0.431
same,z-score,[12],-1.64 (inactive)
same,z-score,[13],-0.769 (inactive)
same,z-score,[14],-0.455 (inactive)
same,composite z-score,[15],0.282
same,z-score,[16],3.05 (inactive)
same,composite z-score,[17],-0.233
same,composite z-score,[18],0.52
same,composite z-score,[19],0.483
same,composite z-score,[20],-0.1
COC(=O)C(CC#Cc1ccc2c(c1)[C@]1(C(=O)N2)[C@H](c2ccccc2OCCO)N2[C@H](c3ccccc3)[C@H](c3ccccc3)OC(=O)[C@H]2[C@@H]1C(=O)O)C(=O)OC,composite z-score,[1],0.187
same,composite z-score,[2],0.856
same,composite z-score,[3],0.0876
same,composite z-score,[4],0.866
same,composite z-score,[5],0.275
same,composite z-score,[6],1.65
same,composite z-score,[7],1.32
same,z-score,[8],-0.173 (inactive)
same,composite z-score,[9],0.411
same,composite z-score,[10],0.426
same,composite z-score,[11],1.57
same,z-score,[12],2.46 (inactive)
same,z-score,[13],0.521 (inactive)
same,z-score,[14],-0.188 (inactive)
same,composite z-score,[15],2.37
same,z-score,[16],0.871 (inactive)
same,composite z-score,[17],0.264
same,composite z-score,[18],0.793
same,composite z-score,[19],0.691
same,composite z-score,[20],-0.0032
CC(C)[Si](C#C[Si](C(C)C)(C(C)C)C(C)C)(O[C@H](C)c1cn(Cc2ccccc2)nn1)C(C)C,composite z-score,[1],-0.169
same,composite z-score,[2],0.209
same,composite z-score,[3],-0.106
same,composite z-score,[4],0.422
same,composite z-score,[5],0.795
same,composite z-score,[6],0.566
same,composite z-score,[7],0.938
same,z-score,[8],-1.66 (inactive)
same,composite z-score,[9],0.372
same,composite z-score,[10],-0.337
same,composite z-score,[11],1.04
same,z-score,[12],0.319 (inactive)
same,z-score,[13],0.497 (inactive)
same,z-score,[14],-0.109 (inactive)
same,composite z-score,[15],1.92
same,z-score,[16],1.32 (inactive)
same,composite z-score,[17],-0.0936
same,composite z-score,[18],0.369
same,composite z-score,[19],0.928
same,composite z-score,[20],0.0026
COCCCNC(=O)[C@@]1(Cc2ccccc2)N=C(c2ccc(OCCCO)cc2)O[C@H]1c1ccccc1CN=[N+]=[N-],composite z-score,[1],0.988
same,composite z-score,[2],1.35
same,composite z-score,[3],0.0762
same,composite z-score,[4],0.806
same,composite z-score,[5],1.25
same,composite z-score,[6],1.74
same,composite z-score,[7],1.11
same,z-score,[8],-0.989 (inactive)
same,composite z-score,[9],1.54
same,composite z-score,[10],-0.194
same,composite z-score,[11],1.56
same,z-score,[12],-0.201 (inactive)
same,z-score,[13],0.351 (inactive)
same,z-score,[14],0.463 (inactive)
same,composite z-score,[15],3.16
same,z-score,[16],1.06 (inactive)
same,composite z-score,[17],0.277
same,composite z-score,[18],0.445
same,composite z-score,[19],1.05
same,composite z-score,[20],0.163
COCC(=C=CC[C@@H](O)c1ccc(OCCO)cc1)C[C@@H](O)c1ccccn1,composite z-score,[1],-0.212
same,composite z-score,[2],-0.116
same,composite z-score,[3],-0.0633
same,composite z-score,[4],0.923
same,composite z-score,[5],0.687
same,composite z-score,[6],1
same,composite z-score,[7],1.24
same,z-score,[8],1.33 (inactive)
same,composite z-score,[9],0.423
same,composite z-score,[10],-0.236
same,composite z-score,[11],0.37
same,z-score,[12],-0.64 (inactive)
same,z-score,[13],-1.13 (inactive)
same,z-score,[14],-0.0669 (inactive)
same,composite z-score,[15],0.608
same,z-score,[16],-0.136 (inactive)
same,composite z-score,[17],-0.0931
same,composite z-score,[18],0.274
same,composite z-score,[19],-0.0817
same,composite z-score,[20],0.361
NC(=O)[C@@H]1[C@H]2C(=O)O[C@H](c3ccccc3)[C@H](c3ccccc3)N2[C@H](c2ccc(O)cc2)[C@@]12C(=O)Nc1ccc(C#CC3=CCCCC3)cc12,composite z-score,[1],-0.542
same,composite z-score,[2],0.103
same,composite z-score,[3],-0.222
same,composite z-score,[4],0.604
same,composite z-score,[5],-0.173
same,composite z-score,[6],1.68
same,composite z-score,[7],1.15
same,z-score,[8],0.009 (inactive)
same,composite z-score,[9],-0.21
same,composite z-score,[10],-0.357
same,composite z-score,[11],1.55
same,z-score,[12],1.98 (inactive)
same,z-score,[13],1.4 (inactive)
same,z-score,[14],2.74 (inactive)
same,composite z-score,[15],3.22
same,z-score,[16],-0.716 (inactive)
same,composite z-score,[17],-0.21
same,composite z-score,[18],0.87
same,composite z-score,[19],1.11
same,composite z-score,[20],-0.176
O=C1[C@H]2C=C(Br)[C@H](C[C@@H]2OCCCCCCO)[C@@]12CO2,composite z-score,[1],0.125
same,composite z-score,[2],0.629
same,composite z-score,[3],-0.0443
same,composite z-score,[4],-0.0632
same,composite z-score,[5],-0.565
same,composite z-score,[6],-0.429
same,composite z-score,[7],-0.394
same,z-score,[8],-0.0205 (inactive)
same,composite z-score,[9],0.0363
same,composite z-score,[10],0.122
same,composite z-score,[11],-0.729
same,z-score,[12],0.335 (inactive)
same,z-score,[13],-1.29 (inactive)
same,z-score,[14],1.32 (inactive)
same,composite z-score,[15],-0.283
same,z-score,[16],-1.74 (inactive)
same,composite z-score,[17],0.0183
same,composite z-score,[18],0.387
same,composite z-score,[19],-0.615
same,composite z-score,[20],-0.131
Cc1ccc([C@H]2C(C(=O)O)=CCN2S(=O)(=O)c2ccc(C)cc2)cc1,composite z-score,[1],-0.0451
same,composite z-score,[2],0.0722
same,composite z-score,[3],-0.0271
same,composite z-score,[4],0.231
same,composite z-score,[5],0.539
same,composite z-score,[6],1.24
same,composite z-score,[7],1.1
same,z-score,[8],-0.186 (inactive)
same,composite z-score,[9],0.224
same,composite z-score,[10],-0.0305
same,composite z-score,[11],0.472
same,z-score,[12],-0.76 (inactive)
same,z-score,[13],0.366 (inactive)
same,z-score,[14],-0.18 (inactive)
same,composite z-score,[15],2.82
same,z-score,[16],-0.264 (inactive)
same,composite z-score,[17],0.228
same,composite z-score,[18],0.11
same,composite z-score,[19],0.189
same,composite z-score,[20],-0.0828
C#CCN(C/C=C/c1ccccc1)[C@H](CO)c1ccccc1,composite z-score,[1],-0.565
same,composite z-score,[2],0.484
same,composite z-score,[3],-0.182
same,composite z-score,[4],-0.254
same,composite z-score,[5],0.261
same,composite z-score,[6],-0.516
same,composite z-score,[7],-0.0706
same,z-score,[8],-0.786 (inactive)
same,composite z-score,[9],0.288
same,composite z-score,[10],0.0156
same,composite z-score,[11],-0.019
same,z-score,[12],-3.99 (inactive)
same,z-score,[13],-21.4 (active)
same,z-score,[14],-1.64 (inactive)
same,composite z-score,[15],0.0638
same,z-score,[16],0.408 (inactive)
same,composite z-score,[17],-0.319
same,composite z-score,[18],1.12
same,composite z-score,[19],0.39
same,composite z-score,[20],-0.215
